{
  "source": "PubChem BioAssay (NCI)",
  "note": "About 83,000 compounds went through this panel and 20% of them were active in at least one assay; those are over-represented in the sample as a whole.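 Each cell line was grown in a 96-well plate and treated with one concentration of compound for 48 hours. Values below 10 were considered active.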 Calls of active or inactive are those of the source.",
  "data": [
    {"system": "MDA-MB-468 breast", "test": "NCI-60 one-dose screen, 48 h (100 = growth as untreated, 0 = no growth, -100 = all killed)", "settings": "10 µM unless noted", "values": [
      {"smiles": "CO[C@@H](c1ccccc1Cl)[C@H](C)OC(N)=O", "growth": "91.6% (inactive)"},
      {"smiles": "N#CC(C#N)=Cc1ccc2ccccc2c1", "growth": "105% (inactive)"},
      {"smiles": "CC1(C)N=C(N)N=C(N)N1c1cccc(CCCCc2ccc(Cl)c(S(=O)(=O)F)c2)c1", "growth": "75.8% (inactive)"},
      {"smiles": "[Br][Pb]([c]1ccccc1)([c]1ccccc1)[c]1ccccc1", "growth": "-88.2% (active)"},
      {"smiles": "CC1=C(CN(O)C(N)=O)C2=C(C)C3(CC3)[C@@](C)(O)C(=O)C2=C1", "growth": "-69.1% (active)"},
      {"smiles": "C=CCC1(CC)C(=O)NC(=S)NC1=O", "growth": "97.4% (inactive)"},
      {"smiles": "CC(C)(C)NCC(O)c1ccccc1Cl", "note": "(stereo not given)", "growth": "-12.6% (active)"},
      {"smiles": "O=[N+]([O-])c1ccc2cnn(CSP(=S)(c3ccccc3)c3ccccc3)c2c1", "growth": "43.1% (inactive)"},
      {"smiles": "Nc1cccnc1", "growth": "130% (inactive)"},
      {"smiles": "Cc1ccc(C(=O)C2CN(C)CCC2(O)c2ccc(C)cc2)cc1", "note": "(stereo not given)", "growth": "119% (inactive)"},
      {"smiles": "COc1ccc(/C=C\\c2cc(OC)c(OC)c(OC)c2)c(NS(=O)(=O)c2ccc(Cl)cc2)c1O", "growth": "9.56% (active)"},
      {"smiles": "COc1ccc(/C=C\\c2cc(OC)c(OC)c(OC)c2)cc1NC(=O)/C=C/c1cc(OC)c(OC)c(OC)c1", "growth": "16.5% (inactive)"},
      {"smiles": "Cc1cc(NC(=O)NCc2ccc(N3C(N)=NC(N)=NC3(C)C)cc2)ccc1S(=O)(=O)F", "growth": "63.3% (inactive)"},
      {"smiles": "CC[CH2][Pb]([CH2]CC)([CH2]CC)[O]C(=O)C(F)(F)F", "growth": "-90.1% (active)"},
      {"smiles": "CCOC(=O)c1c(C)n(Cc2ccccc2)c2cc(CN(C)C)c(O)cc12", "growth": "73.9% (inactive)"},
      {"smiles": "Cc1cc(NC(=O)NCCCOc2ccc(N3C(N)=NC(N)=NC3(C)C)cc2Cl)ccc1S(=O)(=O)F", "growth": "7.83% (active)"},
      {"smiles": "O=[N+]([O-])/C=C/c1ccc(Cl)cc1[N+](=O)[O-]", "growth": "-55.9% (active)"},
      {"smiles": "Cc1cc(NC(=O)CCc2ccc(N3C(N)=NC(N)=NC3(C)C)cc2)ccc1S(=O)(=O)F", "growth": "32.4% (inactive)"},
      {"smiles": "O=c1[nH]c(=O)[nH]c(=O)[nH]1", "growth": "146% (inactive)"},
      {"smiles": "Cc1cc(-c2nc3cc(F)ccc3[se]2)cc(F)c1N", "growth": "-39% (active)"},
      {"smiles": "COC(=O)[C@@H](C)C[C@H](Cc1ccccc1)NC(=O)c1csc([C@@H](C[C@H](C(C)C)N(C)C(=O)[C@H](C)NC(=O)[C@H]2CCCCN2C)OC(C)=O)n1", "growth": "10.1% (inactive)"},
      {"smiles": "CS(=N)(=O)CCC(N)C(=O)O", "note": "(stereo not given)", "growth": "106% (inactive)"},
      {"smiles": "COc1ccc(NP2(=O)OCC(C)(N)CO2)cc1", "note": "(stereo not given)", "growth": "105% (inactive)"},
      {"smiles": "CCOC(=O)[C@@H](C)C[C@H](Cc1ccccc1)NC(=O)c1csc([C@@H](C[C@H](C(C)C)N(C)C(=O)[C@H](CC)NC(=O)[C@H]2CCCCN2C)OC(C)=O)n1", "growth": "32.5% (inactive)"},
      {"smiles": "CC[S][Hg][Cl]", "growth": "116% (inactive)"},
      {"smiles": "CNC(=O)Oc1ccc(Cl)cc1SSc1cc(Cl)ccc1OC(=O)NC", "growth": "85.2% (inactive)"},
      {"smiles": "COc1cc(NCCCN=C(N)N)c2ncccc2c1", "growth": "-37.1% (active)"},
      {"smiles": "CC(=O)c1ccc(C(=O)NCC2CCC3(CC2)OOC2(CCCCC2)OO3)cc1", "growth": "65.7% (inactive)"},
      {"smiles": "CC(C)(C)N1CC1C#N", "note": "(stereo not given)", "growth": "97% (inactive)"},
      {"smiles": "Cc1ccc(C(=O)O[C@H](C(=O)O)[C@H](OC(=O)c2ccc(C)cc2)C(=O)O)cc1", "growth": "103% (inactive)"}
    ]}
  ]
}
